PubChem BioAssay (NCI)
The panel holds about 83,000 compounds, 20% with a hit somewhere; the sample as a whole holds those more often.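 Values shown are percent growth following 48 h exposure of cells in 96-well plates to a single concentration of compound; below 10 was considered active.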 Unmarked numbers belong to inactive results. Activity calls are given as the source filed them.

How the values were obtained:
Experiment in all cases: NCI-60 one-dose screen, 48 h (100 = growth as untreated, 0 = no growth, -100 = all killed)
Conditions in all cases: 10 µM unless noted
NCI-H23 lung = test system: NCI-H23 lung
NCI-H226 lung = test system: NCI-H226 lung
NCI-H322M lung = test system: NCI-H322M lung
HOP-62 NSCLC = test system: HOP-62 NSCLC
NCI-H460 lung = test system: NCI-H460 lung
HOP-92 NSCLC = test system: HOP-92 NSCLC
NCI-H522 lung = test system: NCI-H522 lung
A549/ATCC NSCLC = test system: A549/ATCC NSCLC
786-0 renal = test system: 786-0 renal
COLO 205 colon = test system: COLO 205 colon
DU-145 prostate = test system: DU-145 prostate
MALME-3M melanoma = test system: MALME-3M melanoma
MDA-MB-231 breast = test system: MDA-MB-231 breast
RXF 393 renal = test system: RXF 393 renal
SF-268 CNS = test system: SF-268 CNS
SF-295 CNS = test system: SF-295 CNS
SF-539 CNS = test system: SF-539 CNS
UACC-257 melanoma = test system: UACC-257 melanoma
K-562 leukemia = test system: K-562 leukemia

Row | SMILES | growth (NCI-H23 lung) | growth (NCI-H226 lung) | growth (NCI-H322M lung) [%] | growth (HOP-62 NSCLC) | growth (NCI-H460 lung) | growth (HOP-92 NSCLC) | growth (NCI-H522 lung) | growth (A549/ATCC NSCLC) | growth (786-0 renal) | growth (COLO 205 colon) | growth (DU-145 prostate) | growth (MALME-3M melanoma) | growth (MDA-MB-231 breast) | growth (RXF 393 renal) | growth (SF-268 CNS) [%] | growth (SF-295 CNS) | growth (SF-539 CNS) | growth (UACC-257 melanoma) | growth (K-562 leukemia)
1 | Cc1cccc(-c2cc(O)c(C(=O)N3CCOCC3)s2)c1 | 55.2% | 68% | 63.6 | 38.3% | 17.7% | 73.7% | 0.179% (active) | 37.7% | 51.4% | 94.9% | 60.3% | 52.6% | 56.7% | 62.9% | 57.1 | 37.9% | 33.6% | 52.8% | –
2 | Clc1ccc(/C=N\N=c2\scc(-c3ccc(Cl)cc3)n2/N=C/c2ccc(Cl)cc2)cc1 | 94.4% | 111% | 95.7 | 107% | 97.9% | 106% | 68.7% | 75.7% | 98.1% | 113% | 105% | 100% | 101% | 108% | 97.8 | 109% | 96.1% | 77.9% | –
3 | COc1cc(C(=O)Nc2cc(O)c(CC=C(C)C)c(O)c2)cc2c1O[C@]1(C)CC[C@@H](O)C(C)(C)[C@H]1C2 | 38.7% | 47.6% | 66.4 | 6.01% (active) | 15.6% | -5.08% (active) | 10% | 18.5% | -11.7% (active) | -11.8% (active) | 42% | 58.6% | 24.1% | -18.5% (active) | 39.5 | -52.1% (active) | -50.8% (active) | 27.2% | –
4 | O=[N+]([O-])c1ccc2[nH]cc(-c3c4ccsc4cc4[nH]c5ccc([N+](=O)[O-])cc5c34)c2c1 | 7.93% (active) | -9.9% (active) | 20.4 | 10.8% | 4.39% (active) | 26.8% | -22.9% (active) | 5.78% (active) | -44% (active) | -50.3% (active) | -14.3% (active) | 30.1% | -5.82% (active) | -42.2% (active) | 19.3 | -4.03% (active) | -44.9% (active) | 41.8% | –
5 | CCCCCCNC(=O)c1cc(NCc2cc(O)ccc2O)ccc1O | 87.5% | 92.3% | 89.2 | 70.9% | 94.5% | 24% | -62.3% (active) | 70.5% | 45.9% | 96.9% | 92.6% | 67.4% | 45.2% | 37.4% | 53.8 | 95.8% | 11.8% | 56.1% | –
6 | COc1cc(NC(=O)c2cc(O)c(CC=C(C)C)c(O)c2)cc2c1O[C@]1(C)CC[C@@H](O)C(C)(C)[C@H]1C2 | 39% | 79.4% | 67.9 | 31.4% | 27.2% | -0.592% (active) | 8.19% (active) | 40.3% | 1.24% (active) | -28.8% (active) | 42.8% | 43.9% | 32.8% | -23.6% (active) | 42 | -49.6% (active) | -34.6% (active) | 36.3% | –
7 | COc1cc(/C=C/C(=O)c2cccc(-n3cc(-c4ccc(Cl)cc4)[nH]c3=O)c2)cc(OC)c1OC | 52.3% | 81.4% | 92 | 86.4% | 54.7% | 51.5% | 16.5% | 88.6% | 82.2% | – | 37.1% | 94.2% | 76.7% | 53.6% | 48.8 | 80.8% | 33.7% | 67.2% | 20.9%
8 | CC1(C)N=C(N)N=C(N)N1c1ccc(Cl)c(Cl)c1 | 19.2% | 52.1% | 52.7 | 16.4% | 17% | 72.3% | 45.3% | 30.1% | 9.73% (active) | – | 46.5% | 67.8% | 68.4% | 61.4% | 42.9 | 17.2% | 13.4% | 55.6% | 23.6%
9 | CCOC(=O)c1c2c(c(C)n1C)-c1nn(Cc3ccc(OC)cc3)cc1CC2 | 83.2% | 94.5% | 190 | 132% | 111% | -0.787% (active) | 90.7% | 91.9% | 74.7% | – | 106% | 161% | 98.2% | 113% | 103 | 100% | 111% | 113% | 69.1%
10 | COc1ccc(-c2nc3ccccn3c2/C=C/C(=O)c2cc(OC)c(OC)c(OC)c2)cc1 | 45.1% | 71.7% | 73.2 | 70.8% | 34.4% | 22.7% | 26.7% | 55.8% | 63.1% | – | 58.1% | 43.3% | 42.1% | 43.9% | 38.2 | 123% | 8.84% (active) | 55.3% | 49.8%
11 | C[C@@H]1CC[C@@H]2[C@@H]1[C@H](OC(=O)/C=C/c1ccccc1)[C@]1(C3CCCCC3)C[C@@H](NC(=O)CO)[C@@]2(C)O1 | 95.8% | 102% | 92.9 | 112% | 94.5% | 94.4% | 71.9% | 101% | 96.4% | 109% | 107% | 99.2% | 102% | 53.2% | 97.4 | 112% | 100% | 110% | –
12 | COc1cc(/C=C/C(=O)c2cccc(-n3cc(-c4ccccc4)[nH]c3=O)c2)cc(OC)c1OC | -27.4% (active) | 24.9% | 33 | 7.01% (active) | -68.5% (active) | 24.3% | -64.5% (active) | 27.1% | -63.4% (active) | – | 7.58% (active) | 2.69% (active) | 5.03% (active) | -69.7% (active) | 17.7 | 51% | -88.8% (active) | -13.2% (active) | 5.48% (active)
13 | Cc1c2c(cn1Cc1ccccc1)CCc1cn(C)nc1-2 | 63.7% | 95.3% | 107 | 92.1% | 93.3% | 40% | 78.3% | 89.8% | 81.8% | – | 111% | 101% | 89.5% | 83.9% | 102 | 57.7% | 83.1% | 79.3% | 58.1%
14 | COc1c(C)cnc(CSc2nc(-c3ccc(C)cc3)cn2-c2ccc(Cl)cc2)c1C | 97% | 102% | 80.9 | 89.5% | 101% | 103% | 55.9% | 88.6% | 95.3% | 96% | 107% | 93.4% | 88.5% | 108% | 99.6 | 110% | 105% | 91.5% | –
15 | COc1ccc(-c2nc3ncccn3c2/C=C/C(=O)c2cc(OC)c(OC)c(OC)c2)cc1 | -19.6% (active) | -24.4% (active) | 16.1 | -12.4% (active) | -79.4% (active) | -0.213% (active) | -44.6% (active) | 10.2% | -26% (active) | – | 2.9% (active) | 61.8% | 21.1% | -24.4% (active) | 13.4 | -31.5% (active) | -87.2% (active) | 41.2% | 6.79% (active)
16 | COc1ccc(-c2cn(-c3cccc(C(=O)/C=C/c4cc(OC)c(OC)c(OC)c4)c3)c(=O)[nH]2)cc1 | -2.28% (active) | 32.9% | 106 | 229% | -44.1% (active) | -3.4% (active) | -38.7% (active) | 46.4% | -89.4% (active) | – | 1.51% (active) | 66.2% | 19.4% | -52.8% (active) | 20.1 | 26.4% | -89.1% (active) | 22.8% | 0.142% (active)
17 | CCOC(=O)c1ccc(-c2ccc3cc(OC)ccc3c2)nc1C | 93% | 116% | 90.3 | 107% | 103% | 104% | 72.7% | 95.4% | 85.7% | 105% | 103% | 92.8% | 104% | 116% | 96.4 | 100% | 98.9% | 107% | –
